# Tests used:
# Experiment in all cases: SPOT peptide array binding signal intensity (averaged, normalized) (arbitrary units (background-subtracted, floor 0; scale differs between SH3 domains)); higher = stronger binding of the SH3 domain to the peptide
# [1] = biological target: AgAbp1
# In short: (§1)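 GST-fused SH3 domains from four yeast species were expressed in E. coli BL21(DE3), purified on glutathione Sepharose and incubated at 10 μg/ml overnight at 4°C in TBS-based blocking buffer on cellulose membranes carrying synthetic 15-mer peptides, with cysteines replaced by serines. Bound protein was detected with anti-GST antibody, an HRP anti-mouse secondary and luminol, then imaged and quantified with Genespotter. Binding signal is the normalized, background-subtracted spot intensity averaged over replicates, in arbitrary units that differ between domains.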
# [2] = biological target: AgBbc1
# In short: as §1
# [3] = biological target: AgBem1-D1
# In short: as §1
# [4] = biological target: AgBzz1-D1
# In short: as §1
# [5] = biological target: AgBzz1-D2
# In short: as §1
# [6] = biological target: AgCyk3
# In short: as §1
# [7] = biological target: AgFus1
# In short: as §1
# [8] = biological target: AgHof1
# In short: as §1
# [9] = biological target: AgHse1
# In short: as §1
# [10] = biological target: AgLsb1
# In short: as §1
# [11] = biological target: AgLsb4
# In short: as §1
# [12] = biological target: AgMyo5
# In short: as §1
# [13] = biological target: AgNbp2
# In short: as §1
# [14] = biological target: AgRvs167
# In short: as §1
# [15] = biological target: AgSho1
# In short: as §1
# [16] = biological target: AgSla1-D1-D2
# In short: as §1
# [17] = biological target: AgSla1-D3
# In short: as §1
# [18] = biological target: CaAbp1-D1
# In short: as §1
# [19] = biological target: CaAbp1-D2
# In short: as §1
# [20] = biological target: CaBbc1
# In short: as §1
# [21] = biological target: CaBem1-D1
# In short: as §1
# [22] = biological target: CaBzz1-D1
# In short: as §1
# [23] = biological target: CaBzz1-D2
# In short: as §1
# [24] = biological target: CaCyk3
# In short: as §1
# [25] = biological target: CaFus1
# In short: as §1
# [26] = biological target: CaHof1
# In short: as §1
# [27] = biological target: CaHse1
# In short: as §1
# [28] = biological target: CaLsb1
# In short: as §1
# [29] = biological target: CaLsb4
# In short: as §1
# [30] = biological target: CaMyo5
# In short: as §1
# [31] = biological target: CaNbp2
# In short: as §1
# [32] = biological target: CaRvs167
# In short: as §1
# [33] = biological target: CaRvs167-3
# In short: as §1
# [34] = biological target: CaSho1
# In short: as §1
# [35] = biological target: CaSla1-D1-D2
# In short: as §1
# [36] = biological target: CaSla1-D3
# In short: as §1
# [37] = biological target: ScAbp1
# In short: as §1
# [38] = biological target: ScBbc1
# In short: as §1
# [39] = biological target: ScBem1-D1
# In short: as §1
# [40] = biological target: ScBzz1-D1
# In short: as §1
# [41] = biological target: ScBzz1-D2
# In short: as §1
# [42] = biological target: ScCyk3
# In short: as §1
# [43] = biological target: ScFus1
# In short: as §1
# [44] = biological target: ScHof1
# In short: as §1
# [45] = biological target: ScHse1
# In short: as §1
# [46] = biological target: ScLsb1
# In short: as §1
# [47] = biological target: ScLsb2
# In short: as §1
# [48] = biological target: ScLsb3
# In short: as §1
# [49] = biological target: ScLsb4
# In short: as §1
# [50] = biological target: ScMyo3
# In short: as §1
# [51] = biological target: ScMyo5
# In short: as §1
# [52] = biological target: ScNbp2
# In short: as §1
# [53] = biological target: ScPex13
# In short: as §1
# [54] = biological target: ScRvs167
# In short: as §1
# [55] = biological target: ScSho1
# In short: as §1
# [56] = biological target: ScSla1-D1-D2
# In short: as §1
# [57] = biological target: ScSla1-D3
# In short: as §1
# [58] = biological target: SpAbp1-D1
# In short: as §1
# [59] = biological target: SpBbc1
# In short: as §1
# [60] = biological target: SpBzz1-D1
# In short: as §1
# [61] = biological target: SpBzz1-D2
# In short: as §1
# [62] = biological target: SpCyk3
# In short: as §1
# [63] = biological target: SpHof1
# In short: as §1
# [64] = biological target: SpHof1-2
# In short: as §1
# [65] = biological target: SpHof1-3
# In short: as §1
# [66] = biological target: SpHse1
# In short: as §1
# [67] = biological target: SpLsb1
# In short: as §1
# [68] = biological target: SpLsb4
# In short: as §1
# [69] = biological target: SpMyo1
# In short: as §1
# [70] = biological target: SpNbp2
# In short: as §1
# [71] = biological target: SpPex13
# In short: as §1
# [72] = biological target: SpRvs167
# In short: as §1
# [73] = biological target: SpSla1-D1-D2
# In short: as §1
# [74] = biological target: SpSla1-D3
# In short: as §1
binder,measurement,setting,value
ISRRRLPVIMHRLKM,SPOT peptide array binding signal intensity,[1],138
same,SPOT peptide array binding signal intensity,[2],16.2
same,SPOT peptide array binding signal intensity,[3],66
same,SPOT peptide array binding signal intensity,[4],49.5
same,SPOT peptide array binding signal intensity,[5],14
same,SPOT peptide array binding signal intensity,[6],1
same,SPOT peptide array binding signal intensity,[7],423
same,SPOT peptide array binding signal intensity,[8],6.5
same,SPOT peptide array binding signal intensity,[9],1310
same,SPOT peptide array binding signal intensity,[10],2.75
same,SPOT peptide array binding signal intensity,[11],40
same,SPOT peptide array binding signal intensity,[12],0.25
same,SPOT peptide array binding signal intensity,[13],303
same,SPOT peptide array binding signal intensity,[14],16.5
same,SPOT peptide array binding signal intensity,[15],240
same,SPOT peptide array binding signal intensity,[16],158
same,SPOT peptide array binding signal intensity,[17],9.5
same,SPOT peptide array binding signal intensity,[18],617
same,SPOT peptide array binding signal intensity,[19],645
same,SPOT peptide array binding signal intensity,[20],142
same,SPOT peptide array binding signal intensity,[21],102
same,SPOT peptide array binding signal intensity,[22],49
same,SPOT peptide array binding signal intensity,[23],42.5
same,SPOT peptide array binding signal intensity,[24],36
same,SPOT peptide array binding signal intensity,[25],542
same,SPOT peptide array binding signal intensity,[26],1
same,SPOT peptide array binding signal intensity,[27],61
same,SPOT peptide array binding signal intensity,[28],≤ 0
same,SPOT peptide array binding signal intensity,[29],177
same,SPOT peptide array binding signal intensity,[30],0.5
same,SPOT peptide array binding signal intensity,[31],812
same,SPOT peptide array binding signal intensity,[32],42.3
same,SPOT peptide array binding signal intensity,[33],153
same,SPOT peptide array binding signal intensity,[34],738
same,SPOT peptide array binding signal intensity,[35],386
same,SPOT peptide array binding signal intensity,[36],99.8
same,SPOT peptide array binding signal intensity,[37],150
same,SPOT peptide array binding signal intensity,[38],10.5
same,SPOT peptide array binding signal intensity,[39],23
same,SPOT peptide array binding signal intensity,[40],8.5
same,SPOT peptide array binding signal intensity,[41],9
same,SPOT peptide array binding signal intensity,[42],49
same,SPOT peptide array binding signal intensity,[43],516
same,SPOT peptide array binding signal intensity,[44],1
same,SPOT peptide array binding signal intensity,[45],1390
same,SPOT peptide array binding signal intensity,[46],32.5
same,SPOT peptide array binding signal intensity,[47],2
same,SPOT peptide array binding signal intensity,[48],1300
same,SPOT peptide array binding signal intensity,[49],42
same,SPOT peptide array binding signal intensity,[50],≤ 0
same,SPOT peptide array binding signal intensity,[51],≤ 0
same,SPOT peptide array binding signal intensity,[52],485
same,SPOT peptide array binding signal intensity,[53],18
same,SPOT peptide array binding signal intensity,[54],216
same,SPOT peptide array binding signal intensity,[55],1520
same,SPOT peptide array binding signal intensity,[56],222
same,SPOT peptide array binding signal intensity,[57],70.5
same,SPOT peptide array binding signal intensity,[58],714
same,SPOT peptide array binding signal intensity,[59],0.5
same,SPOT peptide array binding signal intensity,[60],124
same,SPOT peptide array binding signal intensity,[61],0.5
same,SPOT peptide array binding signal intensity,[62],16
same,SPOT peptide array binding signal intensity,[63],285
same,SPOT peptide array binding signal intensity,[64],101
same,SPOT peptide array binding signal intensity,[65],618
same,SPOT peptide array binding signal intensity,[66],690
same,SPOT peptide array binding signal intensity,[67],1.5
same,SPOT peptide array binding signal intensity,[68],484
same,SPOT peptide array binding signal intensity,[69],2.5
same,SPOT peptide array binding signal intensity,[70],437
same,SPOT peptide array binding signal intensity,[71],22
same,SPOT peptide array binding signal intensity,[72],159
same,SPOT peptide array binding signal intensity,[73],14
same,SPOT peptide array binding signal intensity,[74],18.5
NPNRRAPRRPLSTQH,SPOT peptide array binding signal intensity,[1],134
same,SPOT peptide array binding signal intensity,[2],248
same,SPOT peptide array binding signal intensity,[3],136
same,SPOT peptide array binding signal intensity,[4],18.5
same,SPOT peptide array binding signal intensity,[5],96
same,SPOT peptide array binding signal intensity,[6],1
same,SPOT peptide array binding signal intensity,[7],492
same,SPOT peptide array binding signal intensity,[8],37.8
same,SPOT peptide array binding signal intensity,[9],1700
same,SPOT peptide array binding signal intensity,[10],9.75
same,SPOT peptide array binding signal intensity,[11],110
same,SPOT peptide array binding signal intensity,[12],1.5
same,SPOT peptide array binding signal intensity,[13],1950
same,SPOT peptide array binding signal intensity,[14],≤ 0
same,SPOT peptide array binding signal intensity,[15],100
same,SPOT peptide array binding signal intensity,[16],484
same,SPOT peptide array binding signal intensity,[17],18
same,SPOT peptide array binding signal intensity,[18],660
same,SPOT peptide array binding signal intensity,[19],806
same,SPOT peptide array binding signal intensity,[20],1050
same,SPOT peptide array binding signal intensity,[21],184
same,SPOT peptide array binding signal intensity,[22],90
same,SPOT peptide array binding signal intensity,[23],104
same,SPOT peptide array binding signal intensity,[24],189
same,SPOT peptide array binding signal intensity,[25],374
same,SPOT peptide array binding signal intensity,[26],≤ 0
same,SPOT peptide array binding signal intensity,[27],108
same,SPOT peptide array binding signal intensity,[28],≤ 0
same,SPOT peptide array binding signal intensity,[29],330
same,SPOT peptide array binding signal intensity,[30],1.5
